{"source": "the supplement of paper PMC7695840", "data": [{"tested_on": "Staphylococcus aureus MW2 delta-mecA (mecA-)", "assay": "normalized GFP fluorescence (growth of mecA- strain) (fraction of control range); higher = more growth of mecA- strain", "details": "compound concentration: 150 uM; cefoxitin: subinhibitory; fluorescent label: GFP", "procedure,_shortened": "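In 1536-well plates holding 150 μM compound (1.5% DMSO), a 1:1 mix of pre-induced S. aureus MW2 cells was added at 5 µL/well, in one replicate. One strain carried the gene and DsRed, the other lacked the gene and carried GFP, and the LB held a subinhibitory antibiotic dose chosen daily. Plates stood unshaken for 20 h at 37 °C, 90% humidity, before DsRed (540/590) and GFP (485/520) readings, which were scaled per plate to single-strain control medians, with plates high in untreated ratio and rows above DsRed/GFP 10 dropped.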", "values": [{"smiles": "CC[C@@]1(O)C(=O)OCc2c1cc1n(c2=O)Cc2cc3c(CN(C)C)c(O)ccc3nc2-1", "normalized GFP fluorescence": 0.791}, {"smiles": "CC(C)CN(C[C@@H](O)[C@H](Cc1ccccc1)NC(=O)O[C@H]1CCOC1)S(=O)(=O)c1ccc(N)cc1", "note": "[Amprenavir (Agenerase)]", "normalized GFP fluorescence": 0.174}, {"smiles": "CC(=O)OCC(=O)[C@@]1(O)CC[C@H]2[C@@H]3CCC4=CC(=O)CC[C@]4(C)[C@H]3[C@@H](O)C[C@@]21C", "normalized GFP fluorescence": 0.58}, {"smiles": "COc1cc2nccc(Oc3ccc(NC(=O)NC4CC4)c(Cl)c3)c2cc1C(N)=O", "note": "[E7080 (Lenvatinib)]", "normalized GFP fluorescence": 0.528}, {"smiles": "COCCCN1CCC(NC(=O)c2cc(Cl)c(N)c3c2OCC3)CC1", "note": "[Prucalopride]", "normalized GFP fluorescence": 0.256}, {"smiles": "NNC(=O)c1ccncc1", "normalized GFP fluorescence": 0.19}, {"smiles": "COC(=O)[C@@H]1[C@H]2C[C@H]3c4[nH]c5ccccc5c4CCN3C[C@@H]2CC[C@@H]1O", "normalized GFP fluorescence": 0.259}, {"smiles": "Cc1ccc(N(CC2=NCCN2)c2cccc(O)c2)cc1", "normalized GFP fluorescence": 0.3}, {"smiles": "C=CC[C@@H]1/C=C(\\C)C[C@H](C)C[C@H](OC)[C@H]2O[C@@](O)(C(=O)C(=O)N3CCCC[C@H]3C(=O)O[C@H](/C(C)=C/[C@@H]3CC[C@@H](O)[C@H](OC)C3)[C@H](C)[C@@H](O)CC1=O)[C@H](C)C[C@@H]2OC", "normalized GFP fluorescence": 0.0654}, {"smiles": "CN[C@@H]1[C@@H](O)[C@@H](O[C@@H]2[C@@H](O)[C@H](O[C@H]3OC(CN)=CC[C@H]3N)[C@@H](N)C[C@H]2N)OC[C@]1(C)O", "normalized GFP fluorescence": 0.511}, {"smiles": "O=P(O)(O)C(O)(Cc1cccnc1)P(=O)(O)O", "note": "[Risedronic acid (Actonel)]", "normalized GFP fluorescence": 0.68}, {"smiles": "Cc1ccccc1N1C(=O)c2cc(S(N)(=O)=O)c(Cl)cc2NC1C", "note": "(configuration not stated)", "normalized GFP fluorescence": 0.113}]}]}
